The panel holds about 83,000 compounds, 20% with a hit somewhere; the sample as a whole holds those more often.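 Single-dose data. Exposure time 48 hours. Values below 10 considered active.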 Active and inactive are the calls of the source.
How the values were obtained:
Test in all cases: NCI-60 one-dose screen, 48 h (100 = growth as untreated, 0 = no growth, -100 = all killed)
Settings in all cases: 10 µM unless noted
NCI-H226 lung = system: NCI-H226 lung
NCI-H322M lung = system: NCI-H322M lung
HOP-62 NSCLC = system: HOP-62 NSCLC
NCI-H460 lung = system: NCI-H460 lung
HOP-92 NSCLC = system: HOP-92 NSCLC
NCI-H522 lung = system: NCI-H522 lung
A549/ATCC NSCLC = system: A549/ATCC NSCLC
786-0 renal = system: 786-0 renal
COLO 205 colon = system: COLO 205 colon

Structure (SMILES) | growth (NCI-H226 lung) | growth (NCI-H322M lung) | growth (HOP-62 NSCLC) | growth (NCI-H460 lung) | growth (HOP-92 NSCLC) | growth (NCI-H522 lung) | growth (A549/ATCC NSCLC) | growth (786-0 renal) | growth (COLO 205 colon)
COc1cc(C2CC(c3cc(OC)c(OCCCOc4ccc(-n5c(/C=C/c6ccccc6)nc6ccccc6c5=O)cc4)c(OC)c3)=NO2)cc(OC)c1OC (stereo not drawn) | 110% (inactive) | 123% (inactive) | 122% (inactive) | 113% (inactive) | 42.5% (inactive) | 91.1% (inactive) | 99.7% (inactive) | 108% (inactive) | 115% (inactive)
COc1ccc(C2=NN(C(=O)c3cc(OC)c(OC)c(OC)c3)C(c3ccc(Cl)cc3)C2)cc1OC (stereo not drawn) | 58.3% (inactive) | 55.7% (inactive) | 44.1% (inactive) | 14.3% (inactive) | 31.6% (inactive) | 4.89% (active) | 29.4% (inactive) | 22.5% (inactive) | 12.3% (inactive)
CCOC(=O)c1c(-c2ccc(Cl)cc2)c(C#N)c(=O)n(-c2ccccc2CC)c1N | 85.4% (inactive) | – | 97.5% (inactive) | 82.3% (inactive) | 65.9% (inactive) | 92% (inactive) | 85% (inactive) | 93.4% (inactive) | 111% (inactive)
CN(c1ccccc1)c1ccc2c(c1)OCCC21CC1Nc1cnccc1C(=O)O (stereo not drawn) | 63.9% (inactive) | 87.5% (inactive) | 63.2% (inactive) | 45.7% (inactive) | 101% (inactive) | 63.7% (inactive) | 83.4% (inactive) | 72.9% (inactive) | 68.6% (inactive)
O=c1c2cc(F)ccc2sc2c(NCCN3CCCCC3)nc3ccccc3c12 | 77% (inactive) | – | 64.4% (inactive) | 18.3% (inactive) | 34.2% (inactive) | 34.2% (inactive) | 59.1% (inactive) | 41% (inactive) | 48% (inactive)
CCOP(=O)(OCC)C1CP(=O)(c2ccccc2)CC(C)=C1Cl (stereo not drawn) | 99.3% (inactive) | 97.7% (inactive) | 97.1% (inactive) | 113% (inactive) | 93.1% (inactive) | 65.3% (inactive) | 87.5% (inactive) | 87.8% (inactive) | 109% (inactive)
COc1cc(C(=O)/C=C/c2c(C(F)(F)F)nc3sccn23)cc(OC)c1OC | 29.1% (inactive) | 13.8% (inactive) | 4.69% (active) | -72.1% (active) | 40.1% (inactive) | -63.1% (active) | 11.3% (inactive) | 3.07% (active) | -76.7% (active)
CNC(=O)NCC1OC(n2cnc3c(NC(=O)Nc4ccccc4)ncnc32)C(O[Si](C)(C)C(C)(C)C)C1CC(=O)N(C)OC (stereo not drawn) | 40.6% (inactive) | 78.8% (inactive) | 60.3% (inactive) | 18.1% (inactive) | -34.3% (active) | 65.9% (inactive) | 2.06% (active) | 47.4% (inactive) | -100% (active)
COC(=O)[C@]12CC[C@@H](C)[C@H](C)[C@@H]1C1=CC[C@@H]3[C@@]4(C)C(C=O)=C[C@@](C)(COC(=O)c5ccco5)C4=CC[C@@]3(C)[C@]1(C)CC2 | 19.1% (inactive) | 39.6% (inactive) | 7.71% (active) | 2.11% (active) | -15.5% (active) | -6.14% (active) | 8.76% (active) | -8.17% (active) | -55.8% (active)
CC1CC2Oc3ccc(Cl)cc3C(=O)N2O1 (stereo not drawn) | 99.3% (inactive) | – | 101% (inactive) | 108% (inactive) | 86.4% (inactive) | 108% (inactive) | 98% (inactive) | 104% (inactive) | 108% (inactive)
O=C1Nc2ccccc2/C1=C/c1cn(C(=O)c2ccc(Cl)cc2)c2ccccc12 | 92.3% (inactive) | 127% (inactive) | 111% (inactive) | 107% (inactive) | 99.3% (inactive) | 85.6% (inactive) | 101% (inactive) | 111% (inactive) | 58.2% (inactive)
O=C(/C=C/c1ccc(Cl)nc1)c1ccc(Cl)cc1Cl | 103% (inactive) | 99.8% (inactive) | 106% (inactive) | 98% (inactive) | 110% (inactive) | 38.7% (inactive) | 94.4% (inactive) | 86.8% (inactive) | 111% (inactive)
Oc1c(CN2CCCC2)cc(COCc2ccc(Br)cc2)c2cccnc12 | -0.576% (active) | -5.34% (active) | -4.92% (active) | -21.8% (active) | 27.6% (inactive) | -45% (active) | 4.92% (active) | -8.02% (active) | 39.1% (inactive)
COc1cc(/C=N/n2c(CN3CCOCC3)nc3ccccc3c2=O)cc(OC)c1OC | 115% (inactive) | 90% (inactive) | 96.4% (inactive) | 109% (inactive) | 106% (inactive) | 97.9% (inactive) | 92.3% (inactive) | 100% (inactive) | 106% (inactive)

— PubChem BioAssay (NCI)
